Values without a mark were called inactive.
The compounds below were run on gramicidin D channels in DC22:1PC lipid vesicles (bilayer-modifying potency) (assay: initial Tl+ fluorescence quench rate relative to no-drug control (NormRate, gramicidin monomer-dimer shift) (ratio (fold of control)); higher = stronger bilayer-modifying effect (equilibrium shifted toward conducting dimers), active = 1.5 or more). Conditions: 10 µM; lipid concentration 50 µM; temperature: 25 °C.
Protocol: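 Stopped-flow fluorescence quench assay: ANTS-loaded DC22:1PC large unilamellar vesicles doped with gramicidin D (1:2000), 50 µM lipid, equilibrated 10 min with 10 µM drug (0.1% DMSO), mixed with Tl+ quench buffer at 25°C. Initial quench rate (Tl+ influx) was fitted with a modified stretched exponential and normalised to the no-drug control rate (NormRate); duplicates from two independent LUV preparations (triplicates for 7 drugs).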

First: Nc1nc(N)c2c3c(sc2n1)CN(Cc1ccccc1)CC3
Second: c1ccc(-c2[nH]c3ccccc3c2[C@H](c2ccccn2)N2CCCC2)cc1
The “initial Tl+ fluorescence quench rate” value of the first is lower: 1.04 for the first, 1.06 for the second.

Going from O=C(Nc1nnc(-c2ccc(Cl)cc2)o1)c1cccc(C(F)(F)F)c1 to CC(=O)Nc1ccc(NC(=O)c2cc(-c3cc(Cl)ccc3O)[nH]n2)cc1, the “initial Tl+ fluorescence quench rate” value falls from 1.07 to 1.06.

Going from CC(C)c1ncc(-c2ccncc2)c([C@H]2CC[C@H](CNC(=O)c3cccnc3)CC2)n1 to Cc1cc(Nc2ccncc2)n2nc(C)c(-c3ccccc3Cl)c2n1, the “initial Tl+ fluorescence quench rate” value rises from 1.02 to 1.03.

First: CNC(=O)c1nn(C)c2c1C(C)(C)Cc1cnc(Nc3ccc(N4CCN(C)CC4)cc3)nc1-2
Second: CC(C)(C)OC(=O)N1CCN(c2nccc(-c3ccc(-c4ccc(Cl)cc4)s3)n2)CC1
The “initial Tl+ fluorescence quench rate” value of the first is lower: 1.04 for the first, 1.28 for the second.

First: CC(=O)NC[C@H]1CN(c2ccc(-c3ccc(CO)cc3)c(F)c2)C(=O)O1
Second: CC(=O)NC[C@@H]1CN(c2ccc(N3CCOCC3)c(F)c2)C(=O)O1
The “initial Tl+ fluorescence quench rate” value of the first is higher: 1.22 for the first, 1.08 for the second.

First: CCS(=O)(=O)N(Cc1ccco1)Cc1cc2ccc(C)cc2nc1O
Second: CS(=O)(=O)Cc1nc2ccccc2oc1=O
The “initial Tl+ fluorescence quench rate” value of the first is higher: 1.26 for the first, 1.08 for the second.

Compared with CC(C)(C)C(=O)N(CCCCCCN1C[C@H](O)[C@@H](O)[C@H](O)[C@H]1CO)C1CCCCCC1, C[C@H]1CCCCN1C(=O)NCCc1coc(-c2ccc(F)cc2)n1 is lower in “initial Tl+ fluorescence quench rate” value: 1.15 for the first, 1.06 for the second.

Going from CCOc1ccc2cc(-c3nn(C(C)(C)C)c(N)c3C(N)=O)cnc2c1 to CNc1snc(C)c1C(=O)NCCOc1ccc(OC)cc1, the “initial Tl+ fluorescence quench rate” value falls from 1.21 to 1.06.

First: N[C@H](CC(=O)c1ccc(Cl)cc1Cl)C(Cl)(Cl)Cl
Second: Cc1ccc2[nH]c3c(NCCN(C)C)ncnc3c2c1
The “initial Tl+ fluorescence quench rate” value of the first is higher: 1.12 for the first, 1.05 for the second.

For CN1CCN(S(=O)(=O)c2ccc(-c3ccc4c(Nc5ncc(Cl)cn5)ccnc4c3)cc2)CC1, the “initial Tl+ fluorescence quench rate” value was 2.76 (active).
For Cn1ccnc1CNCCS(=O)(=O)c1cccc(Nc2ccc(-c3cccc(F)c3)cn2)c1, the “initial Tl+ fluorescence quench rate” value was 2.38 (active).
Cc1cc(C)cc(COc2ccc3c(C)c(CCC(=O)O)c(=O)oc3c2C)c1 was tested, and the “initial Tl+ fluorescence quench rate” value was 2.64 (active).
With FC(F)(F)c1ccc(N(c2cccnc2)C2CCN(c3ccc(C(F)(F)F)cn3)CC2)cc1 the “initial Tl+ fluorescence quench rate” value was 1.56 (active).
For O=C(Nc1ccc(F)c(-c2nc3cc(-c4ccccc4)cnc3[nH]2)c1)N1CCCC1, the “initial Tl+ fluorescence quench rate” value was 1.72 (active).

Reference: the supplement of paper PMC9948646
